Rows were chosen to be rich in hits. Some 3.3% of all compounds tested hit in one or more screens of this group.
H9c2 protect – protects H9c2 cardiomyocytes from peroxide injury; protection from H2O2 cell death, % at 20 µM; H2O2 injury protection, ATPLite, 2 h; hit rate 0.63% among 360,000;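 active means compounds giving at least 50% protection of heart cells from peroxide-induced death in the single-dose screen, raw or plate-pattern-corrected value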;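 further: 0% = DMSO wells with peroxide and 100% = DMSO wells without peroxide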
KCC2 mod – modulators of human KCC2 chloride dependent transport; Q9H2X9; KCC2 cells, thallium flux FluoZin-2 fluorescence; B-score of Tl+ flux slope (higher = more flux/activation; lower = inhibition) at 10 µM; hit rate 2.2% among 190,000; AID 1456;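 active means thallium flux slope and its plate-corrected score both differing from the plate sample mean at a set confidence after two filtering rounds, in either direction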;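 further: slope of fluorescence scaled to starting intensity during 10 to 20 s after thallium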
Calb FLC – affects C. albicans growth with fluconazole; C. albicans CaCi-2 (fluconazole-resistant clinical isolate) + fluconazole, Alamar Blue growth, 48 h; growth inhibition, % (concentration not given with the values); hit rate 0.57% among 300,000;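 active means growth inhibition above about 58% in most replicates, limit read from the data, passing the limit was not always enough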;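 further: all wells also contain fluconazole at 8 µg/ml as a sub-toxic cotreatment; 0% = median of DMSO wells and 100% = median of geldanamycin control wells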
Efflux pump mplx – inhibitors of Candida antifungal efflux pumps expressed in yeast; hit rate 0.44% among 330,000; S. cerevisiae Candida pump triplex, Nile Red efflux; AID 485275; inhibition, % at 10 µM;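 active means plate passing quality check with inhibition over a set limit, or well fluorescence over plate mean plus 4 SD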;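 further: Nile Red retained in pooled yeast measured as flow cytometry median fluorescence; 0% = buffer negative control and 100% = Enniatin B positive control; higher means more Nile Red kept so more efflux inhibition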
PHOSPHO1 block – PHOSPHO1 (human) inhibition; Q8TCT1; recombinant PHOSPHO1, absorbance phosphatase assay; inhibition, % at 13.3 µM; hit rate 1.1% among 290,000; in the data active means inhibition above about 60%
Target sequence (Q8TCT1 whole entry, looked up): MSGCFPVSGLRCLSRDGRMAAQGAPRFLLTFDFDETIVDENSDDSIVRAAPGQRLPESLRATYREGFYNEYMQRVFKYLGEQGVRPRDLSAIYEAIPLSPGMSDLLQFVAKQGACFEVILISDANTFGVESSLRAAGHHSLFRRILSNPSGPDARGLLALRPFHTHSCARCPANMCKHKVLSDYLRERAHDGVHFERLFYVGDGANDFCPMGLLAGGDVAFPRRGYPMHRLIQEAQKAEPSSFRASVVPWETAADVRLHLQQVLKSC
Cmpd fluor yeast – compound fluorescence in yeast efflux pump counter-screen | shares compounds with Efflux pump mplx | S. cerevisiae AD/pABC3, flow cytometry | fluorescence ratio to DMSO, % at 10 µM | hit rate 4% among 1,700;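 active means fluorescence ratio to DMSO above its plate's cutoff, the plate mean ratio plus 5 SD, cut at about 210% in these data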;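 further: unstained yeast with no Nile Red so the signal is compound autofluorescence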
CaMdr1 efflux inh – Candida Mdr1 efflux pump inhibition. inhibition, % at 10 µM. hit rate 1% among 1,700. S. cerevisiae AD/CaMDR1, Nile Red efflux, flow cytometry. shares compounds with Efflux pump mplx; in the data active means inhibition above about 26%;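 further: 0% = DMSO vehicle and 100% = reference inhibitor; higher means more Nile Red retained so more efflux inhibition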
CaCdr2 efflux inh – blocks the Candida albicans Cdr2 efflux pump in yeast; shares compounds with Efflux pump mplx; S. cerevisiae AD/CaCDR2, Nile Red retention, flow cytometry; Nile Red retention ratio vs DMSO, % at 10 µM; hit rate 4% among 1,700; in the data active means Nile Red retention ratio vs DMSO above about 190%;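 further: higher ratio means more blocking of Cdr2 efflux of the dye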
CaCdr1 efflux inh – blocks the Candida albicans Cdr1 efflux pump in yeast. S. cerevisiae AD/CaCDR1, Nile Red efflux, flow cytometry. inhibition, % at 10 µM. shares compounds with Efflux pump mplx. hit rate 1% among 1,700;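 active means inhibition above the screen-wide mean plus twice its standard deviation, cut at about 32% in these data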
Active calls of the source: *; ? = inconclusive; . = no result given.

SMILES	H9c2 protect	KCC2 mod	Calb FLC	Efflux pump mplx	PHOSPHO1 block	Cmpd fluor yeast	CaMdr1 efflux inh	CaCdr2 efflux inh	CaCdr1 efflux inh
Cc1ccc(CN2C(=O)C(CC(C)C)Nc3ncnc(N4CCN(c5ccccc5)CC4)c32)cc1 (centres undefined)	-1.2	.	.	-0.2	.	109.0	0.0	116.6	0.0
O=S(=O)(Nc1nnc(C2CC2)s1)c1ccccc1	4.1	.	12.3	0.1	29.2	.	.	.	.
Cc1ccc(S(=O)(=O)N2CCC(C(=O)OC(C)C(=O)NC3CCCCC3C)CC2)cc1 (centres undefined)	-2.8	.	.	0.1	.	.	.	.	.
O=c1[nH]c(C2CCN(S(=O)(=O)c3ccc4c(c3)OCCO4)CC2)nc2c1nnn2Cc1cccc(F)c1	-2.9	.	-5.5	3.2*	17.4	107.8	0.0	106.0	1.4
COc1ccc(-c2cc(C3CCN(CC(O)C(F)(F)F)CC3)[nH]n2)cc1 (centres undefined)	7.9	.	-11.8	-0.1	22.7	.	.	.	.
Cc1cc(C(F)(F)F)cc(NNC(=O)NC(=O)c2ccccc2Cl)n1	0.8	0.202	2.9	0.2	28.8	.	.	.	.
Cn1ncc(Cl)c1C(=O)Nc1sc2c(c1C(N)=O)CCC2	5.9	-1.09	-0.1	0.0	-4.7	92.1	-0.2	98.5	0.0
CCC1=C(c2cc(OC)c(OC)c(OC)c2)C2(CCCC2)C(=O)O1	-0.2	.	-21.7	0.8*	4.0	113.5	-0.2	108.3	0.1
Cn1c(SCC(=O)N/N=C/c2ccc([N+](=O)[O-])s2)nnc1-c1ccc(Cl)cc1	4.3	0.0605	0.8	15.8*	4.9	111.2	-0.3	126.7	0.2
CC(CNC(=O)Cn1cnc2c(NCc3ccccc3)ncnc21)c1ccccc1 (centres undefined)	-15.3	.	.	-0.5	.	.	.	.	.
CCC(=O)OCC(=O)Nc1cc(C)c(C)cc1[N+](=O)[O-]	4.1	1.14	-15.9	0.0	1.1	.	.	.	.
CC1CCN(C(=O)Cn2cc(S(=O)(=O)CC(=O)N3CCOCC3)c3ccccc32)CC1	0.9	.	4.5	-0.1	-0.6	.	.	.	.
COc1ccc(/C=c2\s/c(=C/C(=O)c3ccc(C)cc3)[nH]c2=O)c(OC)c1	4.7	1.87	?	18.8*	3.0	108.3	-0.2	118.4	0.0
COC/C=C/C1=CC2=CC(=O)C(C)(OC(=O)c3cnc4ccccc4n3)C(=O)C2=CN1CC(C)C (centres undefined)	20.1	.	25.7	0.9*	.	102.5	-0.1	99.6	0.0
CCCN1C(=O)/C(=C/c2c(NCCCOC(C)C)nc3c(C)cccn3c2=O)SC1=S	-11.2	-0.0627	-2.3	0.4	30.3	.	.	.	.
CCOc1ccc(CCNC(=O)Cc2ccc(NC3=NC4CS(=O)(=O)CC4S3)cc2)cc1 (centres undefined)	8.3	.	-4.1	0.4*	43.9	87.6	0.0	89.9	0.0
C=CCn1c(C)c(/C=C/c2cc[n+](C)cc2)c2ccccc21	-16.0	.	-10.1	1.4*	-36.9	683.6*	2.6	133.2	2.4
COc1cccc(CN(CC(=O)NCC2CCCO2)C(=O)CCC(=O)Nc2cc(C)on2)c1 (centres undefined)	5.0	-2.24	0.1	0.0	-24.9	124.4	0.2	109.9	0.4
COc1cc(OC)c(-c2noc(C(=O)OC(C)(C)C)c2C(=O)OC(C)(C)C)c(OC)c1	-11.5	-0.0785	6.3	1.2*	-0.3	97.2	0.1	93.2	-0.1
O=C(CCN1CCCO1)N1CCCC(Nc2cccc(F)c2)C1 (centres undefined)	2.2	.	.	.	.	.	.	.	.
c1ccc(-c2ccc(CN3C[C@@H]4C(c5ccccc5)C5(c6ccccc6)CC4(C5)[C@H]3c3ccccc3)cc2)cc1 (some centres undefined)	0.5	0.458	-2.9	0.2	4.5	.	.	.	.
COC(=O)c1ccc(CSc2nnc3c(n2)[nH]c2ccccc23)cc1	-0.3	1.23	-0.8	0.5*	37.7	124.0	0.5	148.0	0.5
CCc1cc2c(=O)n(Cc3ccccc3)c(SC3CCOC3=O)nc2s1 (centres undefined)	2.0	-0.00431	10.3	0.9*	1.8	97.8	-0.3	112.4	0.1
CS(=O)(=O)c1ccc(-c2cccc(NC(=O)c3ccco3)c2)nn1	14.7	.	-13.8	-0.2	.	.	.	.	.
O=C(O)c1ccccc1NS(=O)(=O)c1cccc2nsnc12	7.0	.	28.0	0.7*	-19.3	100.3	-0.2	98.5	-0.1
SMILES	H9c2 protect	KCC2 mod	Calb FLC	Efflux pump mplx	PHOSPHO1 block	Cmpd fluor yeast	CaMdr1 efflux inh	CaCdr2 efflux inh	CaCdr1 efflux inh
COC(=O)[C@H](CCSC)NC(=O)Nc1cc(OC)cc(OC)c1	3.2	0.294	-2.3	0.0	3.1	.	.	.	.
COc1ccc(Oc2ncc(CN3CCN(c4ccccc4)CC3)s2)cc1	-21.1	-0.178	-2.4	-0.1	10.7	.	.	.	.
O=C(NC1CC1)c1nc(Cn2cc([N+](=O)[O-])cn2)no1	1.6	.	-1.1	-0.1	36.8	.	.	.	.
C/C(=N\NC(=O)c1cc(Cl)ccc1O)c1ccc(Br)s1	-16.4	15.2*	-0.8	7.6*	0.3	95.3	-0.3	103.6	0.0
COc1cccc(-c2sc3cc(OC)c(OC)cc3c2-c2ccc(OCCN3CCCCC3)cc2)c1	-27.3	.	.	0.7	.	98.2	-0.1	116.4	0.1
Cn1c(N2CCOCC2)c(/C=N/OC(=O)c2cccnc2Cl)c2ccccc21	1.5	-1.14	-30.0	.	3.6	.	.	.	.
CCn1ncc(Br)c1C(=O)Nc1cc(C)cc(C)c1	-10.7	0.0181	38.2	6.5*	-0.3	107.9	0.0	106.0	0.0
C=CCn1cc(/C=C/c2cc[n+](C)cc2)c2ccccc21	-14.3	.	70.5	1.1	-8.2	289.3*	-0.1	114.1	0.0
COc1ccc(-c2nn(-c3ccccc3)cc2C(=O)NCC2CCCO2)cc1 (centres undefined)	-2.0	.	5.8	-0.1	46.6	.	.	.	.
O=c1c2c([nH]n1-c1ccccc1)CCSC2	8.4	.	-18.7	-0.1	.	.	.	.	.
Cc1cc(C)c(S(=O)(=O)Nc2ccc(O)cc2)cc1C	-6.9	-0.159	-5.8	0.0	17.7	.	.	.	.
COC(=O)C1=C(C)N(c2cc(C)cc(C)c2)/C(=C/c2ccc(O)cc2)C1=O	0.0	.	22.2	0.7*	-3.0	114.1	0.2	100.7	0.1
O=C(CSc1nnnn1-c1ccccc1)NCC1(N2CCOCC2)CCCCC1	5.1	.	.	0.1	.	.	.	.	.
COc1ccc(C(=O)NC2CC2)cc1OC1CCN(C(C)CSC)CC1 (centres undefined)	0.7	.	-11.0	-0.1	14.0	.	.	.	.
COc1ccc(S(=O)(=O)Nc2cc3c4c(c2)CC(=O)N4CCC3)cc1C	-8.3	.	5.5	-0.2	.	.	.	.	.

Screening results from PubChem BioAssay.
